Screening data (PubChem)
NFkB SMM: binds human NF-kappa-B p105 on microarray; P19838; AID 624139; Small molecule microarray, anti-His fluorescence binding; hit rate 1.3% among 17,000; calls only;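 active = spot fluorescence over background significantly raised, with a chance value under 7% in all four replicate spots of the compound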;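 note: probe protein is his-tagged human p50 processed subunit at 1 µg/ml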
Target sequence (P19838 1-433 limits assumed): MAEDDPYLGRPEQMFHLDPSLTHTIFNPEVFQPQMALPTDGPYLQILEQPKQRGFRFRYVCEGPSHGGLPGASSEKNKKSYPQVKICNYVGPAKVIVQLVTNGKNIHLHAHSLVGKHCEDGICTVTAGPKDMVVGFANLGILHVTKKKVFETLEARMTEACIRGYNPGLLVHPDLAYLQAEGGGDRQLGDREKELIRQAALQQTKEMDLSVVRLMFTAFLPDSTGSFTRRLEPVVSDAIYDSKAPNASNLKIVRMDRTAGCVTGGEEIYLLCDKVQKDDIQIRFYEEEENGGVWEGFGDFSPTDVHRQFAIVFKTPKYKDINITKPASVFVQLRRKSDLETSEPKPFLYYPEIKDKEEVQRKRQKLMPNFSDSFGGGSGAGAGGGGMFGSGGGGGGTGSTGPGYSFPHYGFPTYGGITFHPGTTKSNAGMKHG
p53 mut binder: mutant p53 (human) binding; calls only; small molecule microarray binding, anti-GST fluorescence; hit rate 0.4% among 17,000;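 active = compounds whose four printed spots each glow above background more than chance allows, each with a p-value under 7%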
Myc binder: binders of human c-Myc; P01106; small molecule microarray, His-c-Myc binding, anti-His fluorescence; calls only; hit rate 1.5% among 17,000; AID 624141;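 active = spot fluorescence over background with P-value below 7% in all four replicate spots, showing protein binding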
STAT3 SMM: STAT3 (human) binding | Small molecule microarray, His-STAT3 binding, anti-His fluorescence | AID 624138 | P40763 | calls only | hit rate 0.2% among 17,000;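 active = compounds whose four printed spots each show fluorescence over background unusually high for their array block, chance value under 7%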
Each line names hits and unclear results; the compound was inactive in the other large screens. Shown are actives, neighbours in structure and some others; about 2.5% of the full set was active somewhere.

c1ccc(Cn2c(SCc3nc4ccccc4[nH]3)nc3ccccc32)cc1	none
CCCn1c2ccccc2c2nnc(Sc3ccc4nsnc4c3[N+](=O)[O-])nc21	none
C=CC[C@]1(C(=O)NCCCOC)COC(c2ccc(OCCCO)cc2)=N1	NFkB SMM active, Myc binder active
C=CCOC(=O)[C@@H]1[C@H]2C(=O)O[C@H](c3ccccc3)[C@H](c3ccccc3)N2[C@H](c2ccc(OCCOC(=O)[C@@H]3C[C@@H]4C(=O)N[C@@H](Cc5ccccc5)C(=O)N4[C@@H]3c3cccc(OCCO)c3)cc2)[C@@]12C(=O)Nc1ccc(I)cc12	NFkB SMM active
Oc1ccccc1CNc1ccc2c(c1)ncn2C1CCCCC1	Myc binder active
Cc1noc(C)c1NC(=O)Nc1ccc2c(c1)C(=O)N([C@@H](C)CO)C[C@@H](C)[C@@H](CN(C)C(=O)C1CCCCC1)OCCCC[C@@H](C)O2	STAT3 SMM active
CNC[C@H]1Oc2ccc(NC(=O)C3CC3)cc2C(=O)N([C@@H](C)CO)C[C@@H]1C	none
CC1OC(O[C@H]2CC[C@@]3(C)C(CC[C@]4(C)C3CC=C3C5CC(C)(C)CC[C@]5(C(=O)OC5OC(CO)C(OC6OC(CO)C(O)C(O)C6O)C(O)C5O)CC[C@]34C)C2(C)C)C(O)C(O)C1OC1OCC(O)(COC2OCC(O)C(OC3OCC(OC4OCC(O)(CO)C4O)C(O)C3O)C2O)C1O (some centres undefined)	none
N#Cc1c(-c2ccccc2)nc(SCCN2C(=O)c3ccccc3C2=O)[nH]c1=O	none
CC(Sc1nc2ccccc2c(=O)[nH]1)C(=O)Nc1ccc(Cl)cc1 (centres undefined)	none
O=C1O[C@H](c2ccccc2)[C@H](c2ccccc2)N2[C@H]1[C@@H](C(=O)N1CCN(c3ncccn3)CC1)[C@]1(C(=O)Nc3ccc(C#CC4=CCCCC4)cc31)[C@H]2c1ccccc1OCCO	none
C[C@@H]1CCCCO[C@H](CN(C)C(=O)c2ccccc2)[C@@H](C)CN([C@H](C)CO)C(=O)c2cc(NC(=O)Nc3ccc4c(c3)OCO4)ccc2O1	none
NC(=O)NCC#Cc1ccc2c(c1)[C@]1(C(=O)N2)[C@H](C(=O)N2CCCCCCC2)[C@H]2C(=O)O[C@H](c3ccccc3)[C@H](c3ccccc3)N2[C@@H]1c1ccc(O)cc1	p53 mut binder active, Myc binder active
COc1ccc(C#Cc2ccc3c(c2)[C@]2(C(=O)N3)[C@H](C(=O)N3CCc4cc(OC)c(OC)cc4C3)[C@H]3C(=O)O[C@H](c4ccccc4)[C@H](c4ccccc4)N3[C@@H]2c2ccccc2OCCO)cc1	none
CC1OC(OCC2OC(OCC3(C)C(O)CCC4(C)C3CCC3(C)C4CCC4C5=CC(C)(C)CCC5(C(=O)O)CCC43C)C(O)C(O)C2O)C(O)C(O)C1O (centres undefined)	NFkB SMM active, Myc binder active
COc1cc(O)cc(C2=C(C)CC(O)C2=O)c1 (centres undefined)	none
O=C1c2cccc3cccc(c23)C(=O)N1CCCSc1ncn[nH]1	Myc binder active
Cc1noc(C)c1S(=O)(=O)N(C)C[C@H]1OCCCC[C@@H](C)Oc2ccc(N(C)C)cc2C(=O)N([C@@H](C)CO)C[C@@H]1C	NFkB SMM active, Myc binder active, STAT3 SMM active
C[C@@H]1O[C@@H](O[C@H]2[C@@H](O)[C@@H](C)O[C@@H](O[C@H]3[C@H](O)[C@@H](O)[C@H](O[C@H]4CC[C@@]5(C)C(CC[C@]6(C)C5C=CC5=C7CC(C)(C)CC[C@]7(CO)CC[C@]56C)[C@]4(C)CO)O[C@@H]3CO)[C@@H]2O[C@@H]2O[C@H](CO)[C@@H](O)[C@H](O)[C@H]2O)[C@H](O)[C@H](O)[C@H]1O (some centres undefined)	NFkB SMM active, Myc binder active
C[C@H](CO)N1C[C@H](C)[C@H](CN(C)C(=O)NC2CCCCC2)Oc2ncc(C#Cc3ccc(F)cc3)cc2C1=O	none
C/C=C(\C)C(=O)O[C@H]1[C@H](OC(C)=O)[C@@]2(CO)C(CC1(C)C)C1=CCC3[C@@]4(C)CC[C@H](O[C@@H]5O[C@H](C(=O)O)[C@@H](O)[C@H](O[C@@H]6O[C@H](CO)[C@H](O)[C@H](O)[C@H]6O[C@@H]6O[C@@H](C)[C@H](O)[C@@H](O)[C@H]6O)[C@H]5O[C@@H]5O[C@H](CO)[C@@H](O)[C@H](O)[C@H]5O)C(C)(C)C4CC[C@@]3(C)[C@]1(C)C[C@H]2O (some centres undefined)	NFkB SMM active
C[C@@H]1CN([C@@H](C)CO)C(=O)c2cc(NC(=O)Nc3ccc(F)cc3)ccc2O[C@@H](C)CCCCO[C@H]1CN(C)C(=O)Cc1ccccc1	NFkB SMM active, Myc binder active
CCOc1cc(CO)c(Br)cc1OCC(=O)O	Myc binder active
C[C@@H]1CN([C@@H](C)CO)C(=O)c2cc(NC(=O)C3CCCCC3)ccc2O[C@@H](C)CCCCO[C@@H]1CN(C)C(=O)C1CCCCC1	NFkB SMM active, Myc binder active
CC(=O)Cc1ccccc1OCC(=O)O	NFkB SMM active, Myc binder active
CN(CC(=O)O)S(=O)(=O)c1ccc2c(c1)OCCO2	none
NC(=O)Cc1ccc(O)c(Cl)c1	none
C[C@H](CO)N1C[C@H](C)[C@H](CN(C)C(=O)CCC(F)(F)F)OCCCC[C@H](C)Oc2ccc(NS(=O)(=O)c3ccccc3)cc2C1=O	NFkB SMM active, Myc binder active
COc1cccc(OCC(=O)Nc2cccc(Oc3ccc4c(c3)C(=O)NC4=O)c2)c1	none
O=C(Nc1sc2c(c1C(=O)NCc1ccco1)CCC2)c1sc2ccccc2c1Cl	Myc binder active
CC(C)c1cc2c(cc1O)[C@@]1(C(=O)O)CCCC(C)(C)C1CC2 (some centres undefined)	none
CC(C)C(=O)Nc1ccc(C(=O)NCc2ccco2)cc1	none
Cc1ccc(Cl)cc1N(CC(=O)O)S(C)(=O)=O	NFkB SMM active, Myc binder active
